What is called AC50 is the midpoint of the concentration-response curve, whichever way the signal moves.

Experiment [1] deals with human Thyroid Receptor alpha (THRa1), THRA (gene 7067) (UniProt P10827). The experiment can be described thus: ATG_THRa1_TRANS: Attagene TRANS-FACTORIAL HepG2 Assay for human Thyroid Receptor alpha (THRa1) (AID 2283014; active means hit-call score of the fitted dose curve at least 0.9, where 1 is the maximum). The gist of the method:
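Measured here is mRNA from a GAL4-UAS reporter in transfected HepG2 cells carrying a Gal4-fused receptor, 24 h post-dose. DMSO served as negative control and baseline.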

The target in experiment [2] is human Vitamin D Receptor (VDR), VDR (gene 7421) (UniProt P11473). The experiment in a line: ATG_VDR_TRANS: Attagene TRANS-FACTORIAL HepG2 Assay for human Vitamin D Receptor (VDR) (AID 2283022; active means hit-call score of the fitted dose curve at least 0.9, where 1 is the maximum). The gist of the method:
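Multiplexed TRANS reporter in HepG2; 24 h treatment; reporter mRNA by RT-PCR plus capillary electrophoresis; upregulation scored relative to DMSO.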

The target of experiment [3] is human Retinoid X Receptor beta (RXRb), RXRB (gene 6257) (UniProt P28702). The experiment can be described thus: ATG_RXRb_TRANS: Attagene TRANS-FACTORIAL HepG2 Assay for human Retinoid X Receptor beta (RXRb) (AID 2283013; active means hit-call score of the fitted dose curve at least 0.9, where 1 is the maximum). In outline:
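Multiplexed TRANS reporter assay in HepG2; 24 h dosing; reporter mRNA by RT-PCR/CE fluorescence; gain-of-signal relative to DMSO.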

Read-out in experiment [4]: E-selectin (Homo sapiens) (UniProt P16581)
The experiment can be described thus: BSK_3C_Eselectin: BioMAP Diversity Plus: 3C Assay for Eselectin Biomarker Activity (AID 2283015).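 On outcome: cell surface E-selectin protein quantified by ELISA 24 h after dosing.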 Particulars: primary human endothelial cells (HUVEC); actives raise or lower the signal. In outline:
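Endpoint derived by bidirectional fitting against DMSO vehicle; signal is ELISA-detected E-selectin from primary HUVEC at 24 h post-dosing, with parallel SRB staining (0.1% SRB, 560 nm) flagging cytotoxicity.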

Read-out in experiment [5]: Interleukin-1 alpha (IL1a), IL1A (gene 3552)
The experiment in a line: BSK_BE3C_IL1a: BioMAP Diversity Plus: BE3C Assay for Interleukin-1 alpha (IL1a) Biomarker Activity (AID 2283016). The settings on record: primary human bronchial epithelial cells; actives raise or lower the signal. In outline:
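Cultures of primary human bronchial epithelial cells receive test chemical. After 24 h, IL-1a is quantified by ELISA, while parallel wells are fixed in TCA and SRB-stained for total protein. Changes in either direction are fitted relative to DMSO.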

Read-out in experiment [6]: Monocyte Chemoattractant Protein-1 (MCP1), CCL2 (gene 6347)
The experiment in a line: BSK_3C_MCP1: BioMAP Diversity Plus: 3C Assay for Monocyte Chemoattractant Protein-1 (MCP1) Biomarker Activity (AID 2283017). The settings on record: primary human endothelial cells (HUVEC); actives raise or lower the signal. In outline: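 Using human vascular primary endothelium, researchers measured MCP-1 by ELISA 24 h after treatment, with DMSO serving as negative control for bidirectional fitting.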

Read-out in experiment [7]: Monocyte Chemoattractant Protein-1 (MCP1), CCL2 (gene 6347)
The experiment can be described thus: BSK_4H_MCP1: BioMAP Diversity Plus: 4H Assay for Monocyte Chemoattractant Protein-1 (MCP1) Biomarker Activity (AID 2283018). The settings on record: primary human endothelial cells (HUVEC); actives raise or lower the signal. In outline:
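Readout: MCP-1 ELISA on compound-treated HUVEC, sampled 24 h post-dosing. Baseline and negative control DMSO; bidirectional fit. Overt toxicity checked alongside by sulforhodamine B protein staining at time of biomarker measurement.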

Read-out in experiment [8]: Human Leukocyte Antigen - DR isotype (HLADR), HLA-DRA (gene 3122)
The experiment can be described thus: BSK_3C_HLADR: BioMAP Diversity Plus: 3C Assay for Human Leukocyte Antigen - DR isotype (HLADR) Biomarker Activity (AID 2283019).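 On outcome: ELISA of cell-surface HLA-DR on HUVEC 24 h after dosing.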 The settings on record: primary human endothelial cells (HUVEC); actives raise or lower the signal. In outline: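 Compound added to primary HUVEC cultures, 24 h incubation, then HLA-DR determined by ELISA; endpoint derived by bidirectional fitting relative to DMSO negative control.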

Read-out in experiment [9]: Interleukin-8 (IL8), CXCL8 (gene 3576)
The experiment can be described thus: BSK_3C_IL8: BioMAP Diversity Plus: 3C Assay for Interleukin-8 (IL8) Biomarker Activity (AID 2283020). The settings on record: primary human endothelial cells (HUVEC); actives raise or lower the signal. In outline:
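Human vascular endothelial cells (umbilical vein) in the 3C system; IL-8 level detected by ELISA at 24 h post-dose, with DMSO as baseline.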

Read-out in experiment [10]: Monokine induced gamma interferon (MIG), CXCL9 (gene 4283)
The experiment in a line: BSK_3C_MIG: BioMAP Diversity Plus: 3C Assay for Monokine induced gamma interferon (MIG) Biomarker Activity (AID 2283021). Particulars: primary human endothelial cells (HUVEC); actives raise or lower the signal. In outline:
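After 24 h of treatment, human umbilical vein endothelial cultures (3C system) had their MIG biomarker level determined by ELISA, with DMSO serving as negative control.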

Experiment [11] is described as follows: BSK_3C_SRB: Viability Assessment in the BioMAP Diversity Plus: 3C Assay (AID 2283023).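 Further: fitted both ways against DMSO so a hit may be signal rise or drop.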 The settings on record: primary human endothelial cells (HUVEC). In outline: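 Overt cytotoxicity is gauged in parallel confluent HUVEC cultures by SRB total-protein staining at the time of biomarker measurement, 24 h after dosing. Gain or loss of signal is fitted versus DMSO.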

Read-out in experiment [12]: Matrix Metallopeptidase 1 (MMP1), MMP1 (gene 4312)
The experiment can be described thus: BSK_BE3C_MMP1: BioMAP Diversity Plus: BE3C Assay for Matrix Metallopeptidase 1 (MMP1) Biomarker Activity (AID 2283024). The settings on record: primary human bronchial epithelial cells; actives raise or lower the signal. The gist of the method:
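Dose cells, wait 24 h, run MMP1 ELISA; cells are human bronchial epithelial primaries. Both increases and decreases relative to DMSO counted.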

Read-out in experiment [13]: Pselectin, SELP (gene 6403)
The experiment can be described thus: BSK_4H_Pselectin: BioMAP Diversity Plus: 4H Assay for Pselectin Biomarker Activity (AID 2283026). Particulars: primary human endothelial cells (HUVEC); actives raise or lower the signal. In outline:
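Human vascular endothelium from umbilical vein; P-selectin measured by ELISA at 24 h post-dose, with cytotoxicity checked by sulforhodamine B total-protein staining in parallel cultures (0.1% SRB after 10% TCA fixation, read at 560 nm).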

A short description of experiment [14]: BSK_4H_SRB: Viability Assessment in the BioMAP Diversity Plus: 4H Assay (AID 2283027).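 Further: cells exposed to compound for 24 h before staining.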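 On AC50: curves fitted both ways versus DMSO so AC50 may be loss or gain.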 The settings on record: primary human endothelial cells (HUVEC). In outline:
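Human umbilical vein endothelial cells, 24 h after chemical dosing; total protein measured by 0.1% sulforhodamine B staining after 10% TCA fixation, read at 560 nm. Bidirectional fitting against DMSO.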

The nature of experiment [15]: BSK_BE3C_SRB: Viability Assessment in the BioMAP Diversity Plus: BE3C Assay (AID 2283028).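 On AC50: fitted both ways so AC50 may mark signal gain or loss versus DMSO.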 Particulars: primary human bronchial epithelial cells. The gist of the method: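 SRB total-protein staining (0.1%, after TCA fixation) of chemically dosed human bronchial epithelial primary cells at 24 h; DMSO serves as the negative control for bidirectional curve fitting.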

Read-out in experiment [16]: Thrombomodulin, THBD (gene 7056)
The experiment can be described thus: BSK_3C_Thrombomodulin: BioMAP Diversity Plus: 3C Assay for Thrombomodulin Biomarker Activity (AID 2283029). Particulars: primary human endothelial cells (HUVEC); actives raise or lower the signal. The gist of the method:
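Thrombomodulin ELISA, human primary HUVEC, 24 h post-dose; data fitted in both directions relative to DMSO.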

Read-out in experiment [17]: Urokinase-type plasminogen activator receptor (uPAR), PLAUR (gene 5329)
The experiment in a line: BSK_4H_uPAR: BioMAP Diversity Plus: 4H Assay for Urokinase-type plasminogen activator receptor (uPAR) Biomarker Activity (AID 2283030). Particulars: primary human endothelial cells (HUVEC); actives raise or lower the signal. In outline:
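Endpoint derived via bidirectional curve fitting against DMSO baseline; readout was ELISA detection of uPAR on umbilical vein endothelial cells at 24 h post-treatment, with SRB-stained parallel cultures assessing cytotoxicity.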

Read-out in experiment [18]: Vascular endothelial growth factor receptor 2 (Homo sapiens) (UniProt P35968)
The experiment in a line: BSK_4H_VEGFRII: BioMAP Diversity Plus: 4H Assay for Vascular endothelial growth factor receptor 2 (VEGFR2) Biomarker Activity (AID 2283031).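 On AC50: cell-surface VEGFR2 protein level quantified by ELISA.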 The settings on record: primary human endothelial cells (HUVEC); actives raise or lower the signal. The gist of the method:
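In this multiplexed HUVEC system, biomarker ELISA was performed after 24 h chemical exposure. Parallel SRB staining (TCA fixation, 560 nm) tracked cytotoxicity; DMSO served as baseline.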

Structures are written as SMILES. Results filed as inconclusive are left out. Calls of active or inactive are those of the source. How the source made its calls, unless noted: active means hit-call score of the fitted dose curve at least 0.9, where 1 is the maximum; inactive means score below 0.9.

human Retinoid X Receptor beta (RXRb), RXRB (gene 6257), sequence (P28702 whole entry, looked up): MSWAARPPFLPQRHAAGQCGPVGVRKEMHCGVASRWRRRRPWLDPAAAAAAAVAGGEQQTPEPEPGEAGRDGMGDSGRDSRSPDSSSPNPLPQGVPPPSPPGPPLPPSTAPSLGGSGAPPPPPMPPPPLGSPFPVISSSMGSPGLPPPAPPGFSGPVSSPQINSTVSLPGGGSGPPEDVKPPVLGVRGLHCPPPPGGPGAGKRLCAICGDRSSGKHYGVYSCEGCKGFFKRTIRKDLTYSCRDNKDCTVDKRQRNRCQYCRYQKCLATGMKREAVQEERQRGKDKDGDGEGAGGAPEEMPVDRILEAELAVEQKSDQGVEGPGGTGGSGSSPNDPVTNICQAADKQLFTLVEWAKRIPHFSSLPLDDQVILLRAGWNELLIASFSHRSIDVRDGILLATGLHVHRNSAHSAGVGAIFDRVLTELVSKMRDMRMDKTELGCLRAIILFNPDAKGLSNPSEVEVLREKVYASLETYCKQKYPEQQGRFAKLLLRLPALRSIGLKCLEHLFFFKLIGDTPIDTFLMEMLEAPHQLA
human Vitamin D Receptor (VDR), VDR (gene 7421), sequence (P11473 whole entry, looked up): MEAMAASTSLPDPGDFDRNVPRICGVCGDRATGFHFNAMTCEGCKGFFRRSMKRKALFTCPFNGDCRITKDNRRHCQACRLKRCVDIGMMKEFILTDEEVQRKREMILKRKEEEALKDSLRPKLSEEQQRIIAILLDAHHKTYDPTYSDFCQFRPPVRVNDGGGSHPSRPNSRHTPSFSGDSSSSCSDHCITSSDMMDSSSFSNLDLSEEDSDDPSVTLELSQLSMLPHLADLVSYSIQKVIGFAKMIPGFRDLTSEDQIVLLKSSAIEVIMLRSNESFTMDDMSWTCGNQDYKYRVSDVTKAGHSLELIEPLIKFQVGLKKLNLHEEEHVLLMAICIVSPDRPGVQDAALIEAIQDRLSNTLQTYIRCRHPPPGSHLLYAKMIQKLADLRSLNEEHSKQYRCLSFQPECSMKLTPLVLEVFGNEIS
E-selectin (Homo sapiens), sequence (P16581 whole entry, looked up): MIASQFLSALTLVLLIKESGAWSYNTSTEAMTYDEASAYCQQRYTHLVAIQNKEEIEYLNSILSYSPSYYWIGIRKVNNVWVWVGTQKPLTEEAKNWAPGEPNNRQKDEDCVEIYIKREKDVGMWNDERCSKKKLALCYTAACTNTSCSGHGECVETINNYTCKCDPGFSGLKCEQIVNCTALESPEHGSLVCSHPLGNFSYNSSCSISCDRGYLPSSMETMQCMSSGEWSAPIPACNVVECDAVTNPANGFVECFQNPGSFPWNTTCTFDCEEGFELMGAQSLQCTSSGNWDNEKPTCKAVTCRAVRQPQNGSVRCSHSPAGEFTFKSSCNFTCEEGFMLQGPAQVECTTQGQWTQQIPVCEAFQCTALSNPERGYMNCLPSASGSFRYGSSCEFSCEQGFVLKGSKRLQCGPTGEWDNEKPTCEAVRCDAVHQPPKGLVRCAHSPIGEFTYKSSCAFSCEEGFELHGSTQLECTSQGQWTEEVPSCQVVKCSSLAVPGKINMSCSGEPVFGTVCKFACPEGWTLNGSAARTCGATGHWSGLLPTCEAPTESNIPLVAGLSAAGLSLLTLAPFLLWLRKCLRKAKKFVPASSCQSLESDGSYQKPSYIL
human Thyroid Receptor alpha (THRa1), THRA (gene 7067), sequence (P10827 whole entry, looked up, the tested form may be a part): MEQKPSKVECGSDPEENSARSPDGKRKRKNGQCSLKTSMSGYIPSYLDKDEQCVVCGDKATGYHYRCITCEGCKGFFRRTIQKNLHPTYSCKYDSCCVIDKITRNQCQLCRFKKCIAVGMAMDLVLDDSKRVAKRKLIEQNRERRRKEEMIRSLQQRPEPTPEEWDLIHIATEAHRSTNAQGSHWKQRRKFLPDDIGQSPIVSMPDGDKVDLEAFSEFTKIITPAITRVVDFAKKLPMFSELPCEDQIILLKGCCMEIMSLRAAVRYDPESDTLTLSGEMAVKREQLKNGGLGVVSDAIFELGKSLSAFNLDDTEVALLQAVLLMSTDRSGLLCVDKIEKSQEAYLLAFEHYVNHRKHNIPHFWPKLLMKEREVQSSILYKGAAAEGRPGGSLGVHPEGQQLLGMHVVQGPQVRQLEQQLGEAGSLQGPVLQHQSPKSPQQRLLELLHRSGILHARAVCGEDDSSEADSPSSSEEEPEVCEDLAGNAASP

In the case of `c1cc(C(c2ccc(OCC3CO3)cc2)c2ccc(OCC3CO3)cc2)ccc1OCC1CO1` (stereo unspecified), the compound was classed as inactive in experiment [1] and in experiment [2].

In the case of `O=S(=O)(O)NC1CCCCC1`, the compound was classed as inactive in [1].

On to `NC(=O)Nc1ccc(Cl)cc1`, for which the call in [1] was inactive.

Turning to `CC(CN1c2ccccc2Sc2ccccc21)N(C)C` (stereo unspecified), the call in experiment [1] was inactive.

Consider `OCc1cccnc1`, for which, in experiment [1], the outcome was inactive.

Turning to `ClCCCl`, the compound was classed as inactive in [3] and in [2].

As for `CCC(C(=O)NC(N)=O)c1ccccc1` (stereo unspecified), the result in experiment [1] was inactive.

As to `CN(C)C(=N)N=C(N)N`, the compound was called inactive in experiment [1].

Consider `C=CC(=O)OCCOCCOCC`, for which the compound was classed as inactive in experiment [1].

`CCC(=O)/C=C/C1C(C)=CCCC1(C)C` (stereo unspecified): the concentration at half-maximal activity (AC50) in experiment [3] was 34.7 µM (active). Besides, the outcome in [2] was inactive.

Take `Cc1ccc(C=O)cc1`: the compound was classed as inactive in experiment [1].

As for `O=C(O)c1ccc(C(=O)O)cc1`, in experiment [1], the compound was called inactive.

For the compound `C=CC(C)(CCC=C(C)C)OC=O` (stereo unspecified), the result in [1] was inactive.

As for `OCCCCCO`, the compound was classed as inactive in experiment [1].

Regarding `C=C[C@@H](C)CCC=C(C)C`, the outcome in experiment [1] and in experiment [2] was inactive.

For `CC(C)=CCCC(C)=CCCC(C)=CCO`, the half-maximal activity concentration (AC50) in experiment [3] was 28.1 µM (active). Also, in experiment [2], the call was inactive.

In the case of `Nc1ccc(S(=O)(=O)O)c(N)c1`, the outcome in [3] and in [2] was inactive.

For the compound `CCC(=O)OCc1ccccc1`, the compound was classed as inactive in experiment [1], in [4], in experiment [5], in [6], in [7] and in experiment [8]. In addition, the outcome in [9], in [10], in experiment [2], in experiment [11], in [12] and in experiment [13] was inactive. The result in experiment [14], in experiment [15], in experiment [16], in experiment [17] and in experiment [18] was inactive.

On to `O=[N+]([O-])c1ccc(C=Cc2ccc([N+](=O)[O-])cc2S(=O)(=O)O)c(S(=O)(=O)O)c1`, for which the compound was classed as inactive in experiment [1].

`CC(=O)O[C@H](CC(=O)[O-])C[N+](C)(C)C`: in experiment [1], the result was inactive.

With `CC(C)(CO)[N+](=O)[O-]`, the compound was classed as inactive in experiment [1].

For the compound `CC1(C)C(=O)N(Br)C(=O)N1Cl`, the result in experiment [1] was inactive.

As to `CCCCC/C=C/C=C/C=O`, the result in experiment [1], in experiment [12] and in [16] was inactive. Besides, the half-maximal activity concentration (AC50) in [4] is 30.1 µM (active); in experiment [5], 20 µM (active); in experiment [6] it was 29.4 µM (active); in experiment [7], 36.3 µM (active); in [8], 20 µM (active); in experiment [9], 31.8 µM (active). In addition, the AC50 in [11] was 31.1 µM (active); in [13], 27.1 µM (active); in experiment [14], 30.5 µM (active); in experiment [15], 30.3 µM (active); in experiment [17], 35.6 µM (active); in experiment [18], 20 µM (active).

On to `CC(=O)C=CC1=C(C)CCCC1(C)C`, for which the AC50 in [3] is 43.9 µM (active). Also, the compound was classed as inactive in [2].

On to `CNCCO`, for which the call in experiment [1] was inactive.

As to `O=c1[nH]c(=O)n([C@H]2CCCO2)cc1F`, in experiment [1], the compound was classed as inactive.

In the case of `Cc1ccc(C=O)s1`, in [1], the call was inactive.

On to `CCCCCCCCCCC(CO)CCCCCCCC` (stereo unspecified), for which the result in [1] was inactive.

`O=C(O)CCCCCCCCCCC(=O)O`: the result in experiment [1] was inactive.

For the compound `FC1(F)C(F)(F)C(F)(F)C2(F)C(F)(C1(F)F)C(F)(F)C(F)(F)C1(F)C(F)(F)C(F)(F)C(F)(F)C(F)(F)C12F` (stereo unspecified), the call in experiment [1] was inactive.

`CC1(C)[C@H](C(=O)OCc2cccc(Oc3ccccc3)c2)[C@@H]1C=C(Cl)Cl`: the compound was classed as inactive in experiment [1].

As to `O=C(OCc1ccccc1)C(=O)OCc1ccccc1`, the compound was classed as inactive in experiment [3] and in [2].

Take `CC1CC(OC(=O)c2ccccc2O)CC(C)(C)C1` (stereo unspecified): the compound was called inactive in experiment [1].

For the origin of these results see PubChem BioAssay (EPA / NIEHS).
